Test results published in PubChem BioAssay (Tox21).
Records with an inconclusive call do not appear. Some compounds were tested as several samples or in several runs, with calls that do not always agree. The source made the active and inactive calls. The call rests on the fitted dose curve; in most records, active means well fitted curve in the direction sought with a large enough effect in the repeat runs; inconclusive means weak or mixed curves; inactive means no such curve, though single readings can be large; an effect the other way counts as inactive or inconclusive.

Key:
[1] = A CellTox Green Cytotoxicity Assay to monitor cytotoxicity in HEK293 cells - 32 hour (AID 1224881); further: nearly all actives have a fitted effect of over 40% in size; further: potency means the concentration at half of the fitted maximal effect
Summary of the method: (§1)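 Fluorescence intensity, read at 0, 8, 16, 24, 32 and 40 h of compound treatment, reflected dye binding to DNA of dead HEK293 cells; compounds (23 nL, DMSO) were added 5 h after plating cells with reagent.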

[2] = A CellTox Green Cytotoxicity Assay to monitor cytotoxicity in HepG2 cells - 32 hour (AID 1224883); further: nearly all actives have a fitted effect of over 50% in size; further: potency means the concentration at half of the fitted maximal effect
Summary of the method: (§2)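 Using 1536-well format, dye-containing HepG2 suspension was seeded, allowed 5 h at 37 C/5% CO2, dosed by pintool with compounds, positive and negative controls, and imaged for fluorescence across 40 h.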

[3] = A CellTox Green Cytotoxicity Assay to monitor cytotoxicity in HEK293 cells - 8 hour (AID 1224884); further: nearly all actives have a fitted effect of over 35% in size; further: potency means the concentration at half of the fitted maximal effect
Summary of the method: as §1

[4] = qHTS RealTime-Glo MT Cell Viability Assay in HepG2 cells - 16 hour (AID 1224885); further: nearly all actives have a fitted effect of over 50% in size
Summary of the method: (§3)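 Real-time, nonlytic viability: 600 HepG2 cells/well mixed with NanoLuc enzyme plus prosubstrate; 5 h settle, compound (DMSO) added by pintool; luminescence monitored over 40 h at 37 C.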

[5] = qHTS RealTime-Glo MT Cell Viability Assay in HEK293 cells - 24 hour (AID 1224886); further: nearly all actives have a fitted effect of over 50% in size; further: potency means the concentration at half of the fitted maximal effect; on activity change, negative = cytotoxicity: top concentration of the series differs between compounds
Summary of the method: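 Cells + reagent dispensed (600 cells/well, HEK293) → 5 h at 37 C/5% CO2 → 23 nL compound in DMSO pinned → 40 h at 37 C → luminescence read at 0, 8, 16, 24, 32, 40 h.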

[6] = qHTS RealTime-Glo MT Cell Viability Assay in HEK293 cells - 8 hour (AID 1224887); further: nearly all actives have a fitted effect of over 50% in size; further: potency means the concentration at half of the fitted maximal effect; on activity change, negative = cytotoxicity: top concentration of the series differs between compounds
Summary of the method: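 Viable HEK293 cells reduce a cell-permeant prosubstrate; the product diffuses out and is consumed by NanoLuc in the medium to give light. Compounds went in after a 5 h incubation and plates were read over the treatment course.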

[7] = A CellTox Green Cytotoxicity Assay to monitor cytotoxicity in HEK293 cells - 16 hour (AID 1224888); further: nearly all actives have a fitted effect of over 35% in size; further: potency means the concentration at half of the fitted maximal effect
Summary of the method: as §1

[8] = qHTS RealTime-Glo MT Cell Viability Assay in HepG2 cells - 0 hour (AID 1224889); further: nearly all actives have a fitted effect of over 50% in size
Summary of the method: as §3

[9] = A CellTox Green Cytotoxicity Assay to monitor cytotoxicity in HepG2 cells - 8 hour (AID 1224890); further: nearly all actives have a fitted effect of over 45% in size; further: potency means the concentration at half of the fitted maximal effect
Summary of the method: as §2

[10] = A CellTox Green Cytotoxicity Assay to monitor cytotoxicity in HepG2 cells - 0 hour (AID 1224882); further: nearly all actives have a fitted effect of over 35% in size
Summary of the method: as §2
On the % scale 0 is the no-effect control and ±100 the full control effect.

CON(C)C(=O)Nc1ccc(Br)cc1
inactive: Potency [1] | Potency [2] | Potency [3] | Potency [4] | Potency [5] | Potency [6] | Potency [7] | outcome [8] | Potency [9]

C[C@H](CN1CCOCC1)C(C(=O)N1CCCC1)(c1ccccc1)c1ccccc1
inactive: Potency [1] | outcome [10] | Potency [3] | Potency [4] | Potency [6] | Potency [7] | outcome [8] | Potency [9]

Cc1cccc2sc3nncn3c12
inactive: Potency [1] | outcome [10] | Potency [3] | Potency [4] | Potency [5] | Potency [6] | Potency [7] | Potency [9]

CC(C)c1ccc(O)cc1
inactive: Potency [1] | Potency [2] | Potency [3] | Potency [4] | Potency [5] | Potency [6] | Potency [7] | outcome [8] | Potency [9]

CC#Cc1cc(C)nc(Nc2ccccc2)n1
inactive: Potency [1] | outcome [10] | Potency [2] | Potency [4] | Potency [7] | outcome [8]

CN(C)CCc1c[nH]c2cccc(OP(=O)(O)O)c12
inactive: Potency [1] | outcome [10] | Potency [2] | Potency [4] | Potency [5] | Potency [7] | outcome [8] | Potency [9]

COc1cc(CC(C)N)cc(OC)c1OC (stereo unspecified)
inactive: Potency [1] | outcome [10] | Potency [2] | Potency [4] | Potency [5] | Potency [6] | outcome [8] | Potency [9]

CCOC1Oc2ccc(OS(C)(=O)=O)cc2C1(C)C (stereo unspecified)
inactive: Potency [1] | outcome [10] | Potency [2] | Potency [4] | Potency [6] | Potency [7] | Potency [9]

CCN[C@@H](C)Cc1ccccc1
inactive: Potency [1] | outcome [10] | Potency [2] | Potency [5] | Potency [6] | Potency [7] | outcome [8] | Potency [9]

C[C@]12C=CC(=O)C=C1CC[C@@H]1[C@@H]2CC[C@@]2(C)[C@H]1CC[C@]2(C)O
inactive: Potency [1] | Potency [2] | Potency [3] | Potency [4] | Potency [5] | Potency [6] | outcome [8] | Potency [9]

COC[C@@H](NC(C)=O)C(=O)NCc1ccccc1
inactive: Potency [1] | Potency [2] | Potency [3] | Potency [4] | Potency [5] | Potency [6] | Potency [7] | outcome [8] | Potency [9]

Cn1c(N)nc2c3cccnc3ccc21
inactive: outcome [10] | Potency [2] | Potency [3] | Potency [4] | Potency [5] | outcome [8] | Potency [9]

[O-][Br+2]([O-])O
inactive: Potency [1] | Potency [2] | Potency [4] | Potency [5] | Potency [6] | Potency [7] | outcome [8] | Potency [9]

COc1ccc(C=O)cc1O
inactive: Potency [1] | Potency [2] | Potency [4] | Potency [5] | Potency [6] | Potency [7] | outcome [8] | Potency [9]

CCCC[N+](=O)[O-]
inactive: outcome [10] | Potency [2] | Potency [4] | Potency [5] | Potency [6] | Potency [7] | outcome [8] | Potency [9]

O=c1[nH]oc2c1CCNC2
inactive: Potency [1] | Potency [3] | Potency [4] | Potency [5] | outcome [8]

ClC1=C(Cl)C2(Cl)C(CBr)CC1(Cl)C2(Cl)Cl (stereo unspecified)
54.9 µM (active) and inactive: Potency [1]
inactive: Potency [2] | Potency [3]
49 µM (active) and inactive: Potency [5]
43.6 µM (active) and inactive: Potency [6]

CCCCOC(C)=O
inactive: Potency [1] | Potency [2] | Potency [3] | Potency [5] | outcome [8] | Potency [9]

O=C(CCl)NCO
inactive: Potency [1] | Potency [2] | Potency [4] | Potency [5] | Potency [6] | Potency [7] | outcome [8] | Potency [9]

O=C(NC(O)C(Cl)(Cl)Cl)NC(O)C(Cl)(Cl)Cl (stereo unspecified)
inactive: Potency [1] | Potency [2] | Potency [3] | Potency [5] | Potency [6] | Potency [7] | Potency [9]

O=[N+]([O-])c1cccc(CCl)c1
inactive: Potency [1] | Potency [2] | Potency [3] | Potency [5] | Potency [6] | outcome [8] | Potency [9]

O=CCCl
inactive: Potency [1] | Potency [2] | Potency [3] | Potency [4] | Potency [5] | Potency [6] | outcome [8] | Potency [9]

C[N+]1(C)CCCCC1
inactive: Potency [1] | Potency [2] | Potency [3] | Potency [5] | Potency [6] | Potency [7] | outcome [8]

CC(C)N(Cc1ccccc1)C(=O)C(C)(C)C
inactive: Potency [1] | Potency [4] | Potency [5] | Potency [6] | Potency [7] | outcome [8] | Potency [9]

CCCN1CCC[C@@H]2Cc3nc(N)ncc3C[C@H]21
inactive: Potency [5] | outcome [8]
active: Potency [1] 16.9 µM | Potency [2] 21.3 µM | Potency [3] 19 µM | Potency [7] 19 µM | Potency [9] 23.9 µM

CCN1CCCC1CNC(=O)C(O)(c1ccccc1)c1ccccc1 (stereo unspecified)
inactive: Potency [1] | Potency [2] | Potency [3] | Potency [4] | Potency [5] | outcome [8] | Potency [9]

Cc1ccc(Cl)c(O)c1
inactive: Potency [1] | Potency [2] | Potency [5] | Potency [6] | Potency [7] | outcome [8] | Potency [9]

CCOC(=O)NC(C)(C)Cc1ccc(Cl)cc1
inactive: outcome [10] | Potency [2] | Potency [3] | Potency [4] | Potency [5] | Potency [7] | outcome [8] | Potency [9]

CC(Cc1ccccc1)NCCCCl (stereo unspecified)
inactive: Potency [1] | Potency [2] | Potency [4] | Potency [5] | Potency [6] | outcome [8] | Potency [9]

CC(C)(C1CCC(O)CC1)C1CCC(O)CC1 (stereo unspecified)
inactive: Potency [1] | Potency [2] | Potency [3] | Potency [4] | Potency [5] | Potency [6] | outcome [8] | Potency [9]

CC1NCCOC1c1ccccc1 (stereo unspecified)
inactive: Potency [1] | Potency [2] | Potency [3] | Potency [4] | Potency [5] | outcome [8] | Potency [9]

CCCN1CCC[C@@H]2Cc3[nH]ncc3C[C@H]21
inactive: Potency [1] | Potency [2] | Potency [3] | Potency [5] | Potency [6] | Potency [7] | outcome [8] | Potency [9]

C=CCc1cc(OC)c2c(c1)OCO2
inactive: Potency [2] | Potency [5] | Potency [6] | outcome [8] | Potency [9]

O=C(O)C(Cl)Br (stereo unspecified)
inactive: Potency [1] | Potency [2] | Potency [3] | Potency [4] | outcome [8] | Potency [9]

C=C1C[C@@H]2[C@H](CC[C@]3(C)C(=O)CC[C@@H]23)[C@@]2(C)C=CC(=O)C=C12
inactive: Potency [1] | Potency [2] | Potency [3] | Potency [4] | Potency [5] | Potency [7] | Potency [9]

CC(Cc1ccccc1)NCCn1cnc2c1c(=O)n(C)c(=O)n2C (stereo unspecified)
inactive: Potency [1] | Potency [2] | Potency [4] | Potency [7] | Potency [9]
active: Potency [5] 21.6 µM | Potency [6] 24.2 µM

CN(C)CCN(C)C
inactive: Potency [1] | Potency [3] | Potency [4] | Potency [5] | Potency [6] | Potency [7] | outcome [8] | Potency [9]

C[C@@H](N)[C@@H](O)c1ccccc1
inactive: Potency [1] | Potency [2] | Potency [4] | Potency [5] | Potency [6] | Potency [7] | outcome [8]

CCN(CCO)CCO
inactive: Potency [1] | Potency [2] | Potency [3] | Potency [5] | Potency [6] | outcome [8] | Potency [9]

CC(C)[C@]12CC(=O)[C@H](C)[C@H]1C2
inactive: Potency [1] | Potency [2] | Potency [3] | Potency [4] | Potency [5] | Potency [7] | outcome [8] | Potency [9]

BrCC1CO1 (stereo unspecified)
inactive: Potency [1] | Potency [2] | Potency [3] | Potency [5] | Potency [6] | Potency [7] | Potency [9]

C/C=C/CC#N
inactive: outcome [10] | Potency [2] | Potency [4] | Potency [5] | Potency [6] | outcome [8] | Potency [9]

CCC(C(N)=O)N1CCCC1=O (stereo unspecified)
inactive: Potency [1] | Potency [2] | Potency [3] | Potency [4] | Potency [5] | Potency [7] | outcome [8] | Potency [9]

ClCCCCl
inactive: Potency [1] | Potency [2] | Potency [3] | Potency [5] | Potency [6] | Potency [7] | outcome [8] | Potency [9]

CCOP(=S)(OCC)SCCl
inactive: outcome [10] | Potency [2] | Potency [4] | Potency [5] | Potency [6] | Potency [7] | outcome [8] | Potency [9]

CCCCCCCCBr
inactive: Potency [1] | Potency [2] | Potency [4] | Potency [5] | Potency [6] | Potency [7] | outcome [8] | Potency [9]

Cc1ccc2c(c1)C1CN(C)CCC1N2 (stereo unspecified)
inactive: cytotoxicity increase [1] -4.65% [at 15.8 µM] | cytotoxicity increase [2] 14.3% [at 15.8 µM] | cytotoxicity increase [3] -1.28% [at 15.8 µM] | activity change, negative = cytotoxicity [5] -0.194% [at 15.8 µM] | activity change, negative = cytotoxicity [6] 1.42% [at 15.8 µM] | activity change, negative = cytotoxicity [8] -0.0575% [at 15.8 µM] | cytotoxicity increase [9] 11.9% [at 15.8 µM]
